1 sequence from publication PMC7862700, “An all-to-all approach to the identification of sequence-specific readers for epigenetic DNA modifications on cytosine” can be followed below.

Assay in all cases: DAPPL (digital affinity profiling via proximity ligation, sequencing); 10 mM Tris-HCl pH 7.5, 50 mM NaCl, 1 mM DTT, 4% glycerol, room temperature, 30 min; GST-TFs on glutathione beads, 16-mer random dsDNA library, 0.1% formaldehyde crosslink after washing; high values mean tight binding
For one test, the target named is T1, FLI1 (Homo sapiens, UniProt Q01543 1-452).
T1 sequence: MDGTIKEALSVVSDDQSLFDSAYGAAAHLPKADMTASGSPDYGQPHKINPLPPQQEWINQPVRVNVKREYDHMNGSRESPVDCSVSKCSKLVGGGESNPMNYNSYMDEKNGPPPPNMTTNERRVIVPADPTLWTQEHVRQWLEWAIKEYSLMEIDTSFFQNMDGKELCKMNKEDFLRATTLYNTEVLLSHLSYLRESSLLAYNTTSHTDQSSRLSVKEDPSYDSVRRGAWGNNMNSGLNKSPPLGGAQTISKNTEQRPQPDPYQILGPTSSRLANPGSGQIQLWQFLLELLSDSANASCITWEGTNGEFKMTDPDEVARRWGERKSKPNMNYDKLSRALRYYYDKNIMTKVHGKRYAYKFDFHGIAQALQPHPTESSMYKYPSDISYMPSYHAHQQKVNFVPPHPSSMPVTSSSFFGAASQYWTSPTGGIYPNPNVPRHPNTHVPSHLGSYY
The conditions noted are these: protein: recombinant; tags: N-terminal GST; dsDNA, one strand shown. In a few lines:
(§1)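 Human transcription factors were made in yeast as GST fusions, captured on glutathione beads and barcoded with DNA. With a tag-only sample included, the pool was incubated with 200 nmole of a random double-stranded 16-mer DNA library in Tris/NaCl/DTT/glycerol buffer at room temperature for 30 min, then crosslinked with 0.1% formaldehyde after washing, ligated by proximity, amplified and sequenced. For binding signal, each hexamer's read frequency for a factor is divided by its frequency for the tag-only sample.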

A further test has as its target T2, ELK1 (Homo sapiens, UniProt P19419 1-428).
T2 sequence: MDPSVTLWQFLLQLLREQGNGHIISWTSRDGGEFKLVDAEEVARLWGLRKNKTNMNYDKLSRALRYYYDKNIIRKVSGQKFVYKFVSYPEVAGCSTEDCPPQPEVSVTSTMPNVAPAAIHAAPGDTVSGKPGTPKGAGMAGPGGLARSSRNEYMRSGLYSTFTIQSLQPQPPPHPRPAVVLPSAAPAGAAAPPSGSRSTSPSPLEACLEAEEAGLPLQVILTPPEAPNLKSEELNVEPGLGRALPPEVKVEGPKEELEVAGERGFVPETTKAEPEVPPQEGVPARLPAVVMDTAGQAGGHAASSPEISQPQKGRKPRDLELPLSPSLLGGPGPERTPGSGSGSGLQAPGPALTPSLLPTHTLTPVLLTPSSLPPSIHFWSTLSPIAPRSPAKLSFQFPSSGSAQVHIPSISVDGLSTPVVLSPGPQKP
The conditions noted are these: protein: recombinant; tags: N-terminal GST; dsDNA, one strand shown. In a few lines:
as §1

In the next test the target is T3, GABPA (Homo sapiens, UniProt Q06546 1-454).
T3 sequence: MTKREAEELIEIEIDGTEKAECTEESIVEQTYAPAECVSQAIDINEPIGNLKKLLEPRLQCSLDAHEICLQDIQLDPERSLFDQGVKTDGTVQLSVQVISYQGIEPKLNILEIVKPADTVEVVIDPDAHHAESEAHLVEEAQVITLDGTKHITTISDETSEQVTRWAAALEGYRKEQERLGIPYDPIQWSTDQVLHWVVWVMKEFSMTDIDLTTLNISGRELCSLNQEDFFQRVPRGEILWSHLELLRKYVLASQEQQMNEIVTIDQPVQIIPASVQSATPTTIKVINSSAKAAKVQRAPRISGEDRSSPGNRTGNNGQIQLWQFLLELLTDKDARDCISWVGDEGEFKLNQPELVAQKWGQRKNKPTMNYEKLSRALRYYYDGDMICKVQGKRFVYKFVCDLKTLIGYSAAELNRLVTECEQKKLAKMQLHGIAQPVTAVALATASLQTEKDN
The conditions noted are these: protein: recombinant; tags: N-terminal GST; dsDNA, one strand shown. The method, boiled down:
as §1

In the next test the target is T4, ERG (Homo sapiens, UniProt P11308 1-479).
T4 sequence: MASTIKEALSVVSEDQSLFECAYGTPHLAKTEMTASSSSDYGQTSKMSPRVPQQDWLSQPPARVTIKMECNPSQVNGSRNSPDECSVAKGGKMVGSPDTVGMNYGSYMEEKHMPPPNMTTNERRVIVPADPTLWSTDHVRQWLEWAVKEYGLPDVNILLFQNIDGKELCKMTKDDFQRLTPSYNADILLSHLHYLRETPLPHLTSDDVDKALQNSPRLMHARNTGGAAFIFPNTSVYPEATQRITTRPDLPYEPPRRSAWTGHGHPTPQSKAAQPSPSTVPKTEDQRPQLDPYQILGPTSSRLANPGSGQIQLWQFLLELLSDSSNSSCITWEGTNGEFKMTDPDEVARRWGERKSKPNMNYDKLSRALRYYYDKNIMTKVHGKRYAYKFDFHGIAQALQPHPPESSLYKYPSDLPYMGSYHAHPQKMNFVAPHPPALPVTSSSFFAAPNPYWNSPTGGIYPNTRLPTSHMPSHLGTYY
Particulars: protein: recombinant; tags: N-terminal GST; dsDNA, one strand shown. The method, boiled down:
as §1

In the next test the target is ELF1 (Homo sapiens, UniProt P32519 1-619). The conditions noted are these: protein: recombinant; tags: N-terminal GST; dsDNA, one strand shown. The method, boiled down: as §1
The next test has as its target T5, EHF (Homo sapiens, UniProt Q9NZC4 1-300).
T5 sequence: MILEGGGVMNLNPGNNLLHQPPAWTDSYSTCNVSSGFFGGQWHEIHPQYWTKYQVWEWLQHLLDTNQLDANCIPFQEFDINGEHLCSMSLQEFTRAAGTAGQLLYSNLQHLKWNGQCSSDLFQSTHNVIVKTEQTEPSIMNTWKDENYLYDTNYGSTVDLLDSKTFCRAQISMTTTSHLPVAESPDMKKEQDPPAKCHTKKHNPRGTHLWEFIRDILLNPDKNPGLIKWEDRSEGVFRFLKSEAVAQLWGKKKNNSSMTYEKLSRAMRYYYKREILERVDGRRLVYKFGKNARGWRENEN
The conditions noted are these: protein: recombinant; tags: N-terminal GST; dsDNA, one strand shown. In a few lines:
as §1

The target in a further test is SPI1 (Homo sapiens, UniProt P17947 1-270). Particulars: protein: recombinant; tags: N-terminal GST; dsDNA, one strand shown. In a few lines: as §1
The target in another test is SPIB (Homo sapiens, UniProt Q01892 1-262). Particulars: protein: recombinant; tags: N-terminal GST; dsDNA, one strand shown. The method, boiled down:
as §1

The next test has as its target T6, ELK3 (Homo sapiens, UniProt P41970 1-407).
T6 sequence: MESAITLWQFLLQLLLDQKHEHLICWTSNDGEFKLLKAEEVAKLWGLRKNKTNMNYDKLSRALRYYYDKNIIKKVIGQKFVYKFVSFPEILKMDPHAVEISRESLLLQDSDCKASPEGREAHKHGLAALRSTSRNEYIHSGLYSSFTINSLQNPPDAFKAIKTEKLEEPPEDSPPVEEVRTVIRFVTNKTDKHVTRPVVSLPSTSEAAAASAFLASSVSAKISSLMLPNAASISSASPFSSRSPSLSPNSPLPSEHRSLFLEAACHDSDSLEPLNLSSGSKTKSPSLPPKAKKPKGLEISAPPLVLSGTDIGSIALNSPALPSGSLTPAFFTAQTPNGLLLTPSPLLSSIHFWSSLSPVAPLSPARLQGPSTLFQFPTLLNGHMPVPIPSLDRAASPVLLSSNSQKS
Particulars: protein: recombinant; tags: N-terminal GST; dsDNA, one strand shown. The method, boiled down:
as §1

A further test addresses T7, FEV (Homo sapiens, UniProt Q99581 1-238).
T7 sequence: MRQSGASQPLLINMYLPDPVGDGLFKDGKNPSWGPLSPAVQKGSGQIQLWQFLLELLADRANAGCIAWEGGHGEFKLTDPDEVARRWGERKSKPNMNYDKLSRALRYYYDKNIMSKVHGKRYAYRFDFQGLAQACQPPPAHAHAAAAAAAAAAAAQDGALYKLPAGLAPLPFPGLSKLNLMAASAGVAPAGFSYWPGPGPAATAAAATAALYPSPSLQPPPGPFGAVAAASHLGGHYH
Particulars: protein: recombinant; tags: N-terminal GST; dsDNA, one strand shown. The method, boiled down:
as §1

A further test deals with ETV5 (Homo sapiens, UniProt P41161 1-510). Particulars: protein: recombinant; tags: N-terminal GST; dsDNA, one strand shown. In a few lines:
as §1

The next test deals with HSF1 (Homo sapiens, UniProt Q00613 1-529). Particulars: protein: recombinant; tags: N-terminal GST; chain copies: 3; dsDNA, one strand shown. The method, boiled down: as §1
The target in a further test is T8, SPIC (Homo sapiens, UniProt Q8N5J4 1-248).
T8 sequence: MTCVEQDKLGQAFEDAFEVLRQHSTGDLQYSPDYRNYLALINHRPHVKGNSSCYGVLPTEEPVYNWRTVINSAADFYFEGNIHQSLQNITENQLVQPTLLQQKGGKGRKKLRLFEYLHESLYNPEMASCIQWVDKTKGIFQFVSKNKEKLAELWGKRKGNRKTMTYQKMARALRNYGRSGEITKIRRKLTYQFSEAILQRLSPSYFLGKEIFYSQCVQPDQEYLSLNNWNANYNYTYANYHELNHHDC
Particulars: protein: recombinant; tags: N-terminal GST; dsDNA, one strand shown. In a few lines: as §1

For the next test, the target named is ELF4 (Homo sapiens, UniProt Q99607 1-663). Particulars: protein: recombinant; tags: N-terminal GST; dsDNA, one strand shown. The method, boiled down:
as §1

Another test has as its target T9, ELK4 (Homo sapiens, UniProt P28324-2 1-405).
T9 sequence: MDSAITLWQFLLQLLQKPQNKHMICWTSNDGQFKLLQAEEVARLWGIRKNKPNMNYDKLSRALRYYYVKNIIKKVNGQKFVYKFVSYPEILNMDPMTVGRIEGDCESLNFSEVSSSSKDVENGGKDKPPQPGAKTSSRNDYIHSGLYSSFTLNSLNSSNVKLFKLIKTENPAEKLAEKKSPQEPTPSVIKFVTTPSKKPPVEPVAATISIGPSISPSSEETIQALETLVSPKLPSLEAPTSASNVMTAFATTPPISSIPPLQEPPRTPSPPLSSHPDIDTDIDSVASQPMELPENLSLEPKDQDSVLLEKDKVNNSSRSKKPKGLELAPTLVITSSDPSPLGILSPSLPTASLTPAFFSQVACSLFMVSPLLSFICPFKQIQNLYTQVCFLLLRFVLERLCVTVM
The conditions noted are these: protein: recombinant; tags: N-terminal GST; dsDNA, one strand shown. The method, boiled down: as §1

A further test concerns the target T10, ETV2 (Homo sapiens, UniProt O00321 1-342).
T10 sequence: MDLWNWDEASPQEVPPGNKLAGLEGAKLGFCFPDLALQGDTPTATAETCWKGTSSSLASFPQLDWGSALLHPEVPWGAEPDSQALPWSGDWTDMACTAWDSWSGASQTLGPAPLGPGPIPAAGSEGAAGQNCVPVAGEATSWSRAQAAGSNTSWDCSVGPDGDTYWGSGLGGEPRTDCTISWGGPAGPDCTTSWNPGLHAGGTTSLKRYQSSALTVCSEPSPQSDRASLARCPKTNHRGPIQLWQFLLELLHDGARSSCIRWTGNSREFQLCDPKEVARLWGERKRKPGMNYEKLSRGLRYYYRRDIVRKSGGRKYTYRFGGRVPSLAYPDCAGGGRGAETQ
The conditions noted are these: protein: recombinant; tags: N-terminal GST; dsDNA, one strand shown. In a few lines:
as §1

The next test deals with T11, ELF3 (Homo sapiens, UniProt P78545 1-371).
T11 sequence: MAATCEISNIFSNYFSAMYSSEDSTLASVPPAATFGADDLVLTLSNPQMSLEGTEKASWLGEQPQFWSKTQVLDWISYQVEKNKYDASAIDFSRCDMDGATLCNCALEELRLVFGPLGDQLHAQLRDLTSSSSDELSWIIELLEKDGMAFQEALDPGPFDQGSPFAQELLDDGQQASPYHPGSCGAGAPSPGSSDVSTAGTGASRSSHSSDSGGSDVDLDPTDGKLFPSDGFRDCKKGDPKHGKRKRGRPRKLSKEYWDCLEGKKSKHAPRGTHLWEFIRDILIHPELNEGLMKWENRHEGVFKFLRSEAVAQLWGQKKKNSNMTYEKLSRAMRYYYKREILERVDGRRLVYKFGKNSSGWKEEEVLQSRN
The conditions noted are these: protein: recombinant; tags: N-terminal GST; dsDNA, one strand shown. In a few lines: as §1

A further test concerns the target ETV1 (Homo sapiens, UniProt P50549 1-477). Particulars: protein: recombinant; tags: N-terminal GST; dsDNA, one strand shown. The method, boiled down: as §1

ELF4, sequence (Q99607 whole entry): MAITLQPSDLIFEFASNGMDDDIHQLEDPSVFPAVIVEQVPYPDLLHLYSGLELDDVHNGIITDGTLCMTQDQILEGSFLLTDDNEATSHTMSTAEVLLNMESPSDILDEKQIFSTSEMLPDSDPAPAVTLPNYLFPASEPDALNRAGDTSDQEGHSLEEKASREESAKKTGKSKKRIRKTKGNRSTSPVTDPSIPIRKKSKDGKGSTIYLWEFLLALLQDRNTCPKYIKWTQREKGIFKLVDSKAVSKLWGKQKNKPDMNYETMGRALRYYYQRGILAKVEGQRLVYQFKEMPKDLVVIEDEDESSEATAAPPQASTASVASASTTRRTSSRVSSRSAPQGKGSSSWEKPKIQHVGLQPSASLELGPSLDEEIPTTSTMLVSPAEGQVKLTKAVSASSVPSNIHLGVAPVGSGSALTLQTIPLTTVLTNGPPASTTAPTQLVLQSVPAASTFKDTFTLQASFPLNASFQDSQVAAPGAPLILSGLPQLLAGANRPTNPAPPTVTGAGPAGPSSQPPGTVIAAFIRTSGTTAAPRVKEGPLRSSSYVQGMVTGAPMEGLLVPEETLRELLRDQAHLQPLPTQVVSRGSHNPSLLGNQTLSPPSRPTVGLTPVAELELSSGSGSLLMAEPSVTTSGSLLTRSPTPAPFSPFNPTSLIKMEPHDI
ELF1, sequence (P32519 whole entry): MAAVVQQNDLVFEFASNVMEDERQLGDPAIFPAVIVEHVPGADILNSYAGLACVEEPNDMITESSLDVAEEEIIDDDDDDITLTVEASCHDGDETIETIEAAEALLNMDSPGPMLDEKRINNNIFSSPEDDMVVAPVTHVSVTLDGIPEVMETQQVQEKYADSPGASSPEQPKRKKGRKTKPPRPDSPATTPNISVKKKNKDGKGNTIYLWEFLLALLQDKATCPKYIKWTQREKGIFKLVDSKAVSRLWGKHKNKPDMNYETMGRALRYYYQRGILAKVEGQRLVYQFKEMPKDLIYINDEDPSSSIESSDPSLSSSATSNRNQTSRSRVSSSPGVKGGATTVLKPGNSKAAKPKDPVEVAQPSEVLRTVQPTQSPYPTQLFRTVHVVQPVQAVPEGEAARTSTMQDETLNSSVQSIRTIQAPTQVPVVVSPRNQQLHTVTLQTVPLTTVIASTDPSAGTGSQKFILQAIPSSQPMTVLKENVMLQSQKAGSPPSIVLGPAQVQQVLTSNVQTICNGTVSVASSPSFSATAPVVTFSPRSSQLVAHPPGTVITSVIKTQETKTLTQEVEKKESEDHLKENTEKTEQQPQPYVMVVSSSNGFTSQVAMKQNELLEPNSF
SPIB, sequence (Q01892 whole entry): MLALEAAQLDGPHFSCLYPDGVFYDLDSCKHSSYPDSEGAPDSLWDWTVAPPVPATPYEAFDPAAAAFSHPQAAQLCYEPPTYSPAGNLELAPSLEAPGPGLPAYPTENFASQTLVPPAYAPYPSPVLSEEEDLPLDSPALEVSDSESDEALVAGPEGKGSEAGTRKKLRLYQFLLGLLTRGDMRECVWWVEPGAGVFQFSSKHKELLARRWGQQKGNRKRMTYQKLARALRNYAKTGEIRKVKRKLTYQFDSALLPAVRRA
ETV1, sequence (P50549 whole entry): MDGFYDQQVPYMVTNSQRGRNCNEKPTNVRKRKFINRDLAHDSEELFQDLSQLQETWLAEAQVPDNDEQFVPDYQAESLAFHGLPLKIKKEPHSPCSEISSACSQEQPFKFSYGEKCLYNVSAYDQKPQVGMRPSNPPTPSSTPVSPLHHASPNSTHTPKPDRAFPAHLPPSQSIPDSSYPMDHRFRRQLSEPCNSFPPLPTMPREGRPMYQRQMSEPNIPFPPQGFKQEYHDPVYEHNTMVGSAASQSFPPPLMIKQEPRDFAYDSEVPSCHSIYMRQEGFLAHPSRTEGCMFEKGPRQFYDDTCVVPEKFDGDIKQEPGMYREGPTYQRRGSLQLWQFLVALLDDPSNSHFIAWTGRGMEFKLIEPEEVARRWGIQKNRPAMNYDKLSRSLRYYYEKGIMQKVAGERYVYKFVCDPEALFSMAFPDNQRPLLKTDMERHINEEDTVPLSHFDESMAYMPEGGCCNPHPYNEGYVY
HSF1, sequence (Q00613 whole entry): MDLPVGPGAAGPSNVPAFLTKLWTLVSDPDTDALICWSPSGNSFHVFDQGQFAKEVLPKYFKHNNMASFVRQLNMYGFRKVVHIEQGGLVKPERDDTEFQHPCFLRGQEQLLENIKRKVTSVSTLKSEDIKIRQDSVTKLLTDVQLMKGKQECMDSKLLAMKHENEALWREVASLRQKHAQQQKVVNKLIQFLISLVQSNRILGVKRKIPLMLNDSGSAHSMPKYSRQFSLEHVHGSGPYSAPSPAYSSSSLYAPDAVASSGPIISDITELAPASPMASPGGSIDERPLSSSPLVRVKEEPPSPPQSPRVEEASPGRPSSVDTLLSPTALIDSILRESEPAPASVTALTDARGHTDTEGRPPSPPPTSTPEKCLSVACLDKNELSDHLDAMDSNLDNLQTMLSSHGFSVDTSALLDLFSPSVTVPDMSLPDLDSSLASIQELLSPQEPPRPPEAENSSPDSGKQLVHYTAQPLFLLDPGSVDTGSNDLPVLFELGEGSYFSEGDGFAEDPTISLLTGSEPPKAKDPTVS
ETV5, sequence (P41161 whole entry): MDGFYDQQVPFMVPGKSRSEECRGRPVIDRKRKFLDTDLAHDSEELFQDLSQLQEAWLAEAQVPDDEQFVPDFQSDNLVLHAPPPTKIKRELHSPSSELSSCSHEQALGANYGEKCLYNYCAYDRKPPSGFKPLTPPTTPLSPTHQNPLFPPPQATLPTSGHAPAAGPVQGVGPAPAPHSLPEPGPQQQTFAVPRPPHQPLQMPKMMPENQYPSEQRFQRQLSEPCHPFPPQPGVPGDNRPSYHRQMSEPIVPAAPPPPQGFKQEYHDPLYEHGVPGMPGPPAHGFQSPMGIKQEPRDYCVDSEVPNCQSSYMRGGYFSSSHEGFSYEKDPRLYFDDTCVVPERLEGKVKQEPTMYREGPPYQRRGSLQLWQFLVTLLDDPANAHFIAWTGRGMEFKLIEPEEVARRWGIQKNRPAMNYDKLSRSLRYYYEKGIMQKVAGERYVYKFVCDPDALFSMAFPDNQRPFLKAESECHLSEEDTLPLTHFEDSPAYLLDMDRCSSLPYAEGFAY

Consider CCACTG, for which the binding signal with FLI1 was 1.16 fold enrichment (6-mer frequency, TF over GST control); in the test with ELK1, 1.11 fold enrichment (6-mer frequency, TF over GST control); in the test with GABPA it was 1.25 fold enrichment (6-mer frequency, TF over GST control); in the test with ERG it was 1.23 fold enrichment (6-mer frequency, TF over GST control); with ELF1, 1.28 fold enrichment (6-mer frequency, TF over GST control); with EHF it was 1.19 fold enrichment (6-mer frequency, TF over GST control). Moreover, the binding signal is 1.16 fold enrichment (6-mer frequency, TF over GST control) in the test with SPI1; 1.15 fold enrichment (6-mer frequency, TF over GST control) with SPIB; 1.2 fold enrichment (6-mer frequency, TF over GST control) with ELK3; 1.19 fold enrichment (6-mer frequency, TF over GST control) in the test with FEV; 1.15 fold enrichment (6-mer frequency, TF over GST control) with ETV5; 1.08 fold enrichment (6-mer frequency, TF over GST control) in the test with HSF1. Also, the binding signal is 1.34 fold enrichment (6-mer frequency, TF over GST control) with SPIC; 1.2 fold enrichment (6-mer frequency, TF over GST control) with ELF4; 1.18 fold enrichment (6-mer frequency, TF over GST control) in the test with ELK4; 1.17 fold enrichment (6-mer frequency, TF over GST control) with ETV2; 1.04 fold enrichment (6-mer frequency, TF over GST control) with ELF3; 1.31 fold enrichment (6-mer frequency, TF over GST control) with ETV1.
